Experimental data from PubChem BioAssay (EPA / NIEHS).
Records with an inconclusive call do not appear. The source made the active and inactive calls. The calls were made as follows, unless noted: active = hit-call score of the fitted dose curve at least 0.9, where 1 is the maximum; inactive = score below 0.9.

Legend:
[1] = ATG_CRE_CIS: Attagene CIS-FACTORIAL HepG2 Assay for human cAMP Responsive Element (CRE) binding protein 3 (AID 2282926); settings: HepG2 CRE cis-reporter, Attagene multiplexed mRNA; actives raise or lower the signal
Outline: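 Human liver HepG2, transient MRTU transfection, 24 h compound exposure. Total RNA → oligo(dT) RT → PCR → 6-FAM primer extension → HpaI cut → CE. Activity called both directions vs DMSO.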

[2] = ATG_DR4_LXR_CIS: Attagene CIS-FACTORIAL HepG2 Assay for human Liver X Receptor (LXR), DR4 submotif (AID 2282929); settings: HepG2 Attagene DR4 cis-reporter, mRNA transcription; actives raise or lower the signal
Outline: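 Measures endogenous transcription factor activity via a DR4-driven reporter transcript in human HepG2 cells. Compounds incubated 24 h; mRNA quantified by RT-PCR and capillary electrophoresis, analysed as gain or loss of signal versus DMSO.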

[3] = ATG_AP_1_CIS: Attagene CIS-FACTORIAL HepG2 Assay for human Activator Protein 1 (AP-1) (AID 2282931); settings: HepG2 Attagene cis-factorial AP-1 reporter mRNA; actives raise or lower the signal
Outline: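 Bidirectional concentration-response fitting against DMSO controls. Underlying signal: reporter mRNA from cis-promoter constructs in transiently transfected HepG2, measured after 24 h by RT-PCR and capillary electrophoresis.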

[4] = ATG_Ets_CIS: Attagene CIS-FACTORIAL HepG2 Assay for human Erythroblast Transformation Specific (ETS) (AID 2282941); settings: HepG2 ETS cis-reporter transcription, actives raise or lower the signal
Outline: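 Human HepG2 hepatoma cells were transiently transfected with promoter-driven reporter constructs and treated for 24 hours. Reporter transcripts were quantified by RT-PCR with fluorescent primer extension; bidirectional curve fitting used DMSO as reference.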

[5] = target: Hypoxia-inducible factor 1-alpha (Homo sapiens) (UniProt Q16665); test: ATG_HIF1a_CIS: Attagene CIS-FACTORIAL HepG2 Assay for human Hypoxia Inducible Factor 1 (HIF1A) (AID 2282951); settings: HepG2 Attagene cis-factorial HIF1a reporter transcription; actives raise or lower the signal
Outline: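 In this multiplexed cell assay, HepG2 cells bearing transfected cis reporters are dosed for 24 h and reporter mRNA is read by RT-PCR plus capillary electrophoresis; signal increases and decreases are both scored against DMSO.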

[6] = target: Heat shock factor protein 1 (Homo sapiens) (UniProt Q00613); test: ATG_HSE_CIS: Attagene CIS-FACTORIAL HepG2 Assay for human Heat Shock Transcription Factor 1 (HSE) (AID 2282953); settings: HepG2 HSE cis-reporter, Attagene RNA transcription; actives raise or lower the signal
Outline: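 Endogenous transcription factor activity captured via cis-promoter reporter units transfected into HepG2; treatment lasted 24 h. Fluorescence intensity of reporter fragments analysed with bidirectional curve fitting, DMSO baseline.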

[7] = target: Paired box protein Pax-6 (Homo sapiens) (UniProt P26367); test: ATG_Pax6_CIS: Attagene CIS-FACTORIAL HepG2 Assay for human Paired Box 6 (PAX6) (AID 2282956); settings: HepG2 CIS-FACTORIAL PAX6 reporter transcription, RNA readout; actives raise or lower the signal
Outline: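 Multiplexed cis-reporter HepG2 system; 24 h treatment; reporter mRNA read by RT-PCR/CE fluorescence; bidirectional fit vs DMSO.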

[8] = target: Signal transducer and activator of transcription 3 (Homo sapiens) (UniProt P40763); test: ATG_STAT3_CIS: Attagene CIS-FACTORIAL HepG2 Assay for human Signal Transducer and Activator of Transcription 3 (STAT3) (AID 2282963); settings: HepG2, Attagene cis-factorial STAT3 reporter transcription; actives raise or lower the signal
Outline: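 HepG2 cells transiently transfected with cis-element-driven multiple reporter transcription units; after 24 h chemical exposure, reporter mRNA measured by RT-PCR, 6-FAM primer-extension labelling, HpaI digestion and capillary electrophoresis. Bidirectional fitting versus DMSO baseline.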

[9] = ATG_TA_CIS: Attagene CIS-FACTORIAL HepG2 Assay for human TA Basal Promoter (AID 2282964); settings: HepG2 Attagene CIS-factorial TA basal promoter reporter; actives raise or lower the signal
Outline: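 Fluorescence from labelled RT-PCR reporter fragments, separated by capillary electrophoresis, gives the signal. Cells: HepG2 transiently carrying multiple reporter units, 24 h chemical dosing. Gain or loss relative to DMSO.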

[10] = ATG_TCF_b_cat_CIS: Attagene CIS-FACTORIAL HepG2 Assay for human T-Cell-Factor with beta-catenin (TCF/b-cat) (AID 2282965); settings: HepG2 TCF/beta-catenin cis-reporter transcription, actives raise or lower the signal
Outline: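 Using capillary electrophoresis as the read-out, labelled reporter cDNA fragments from transiently transfected HepG2 were sized and quantified. Exposure lasted 24 hours; activity in either direction was referenced to DMSO.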

[11] = ATG_TAL_CIS: Attagene CIS-FACTORIAL HepG2 Assay for human TAL Basal Promoter (AID 2282966); settings: HepG2 Attagene cis-factorial TAL promoter reporter; actives raise or lower the signal;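 also: background control endpoint measuring basal TAL promoter reporter mRNA not a specific factor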
Outline: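 Fluorescence of labelled reporter cDNA fragments, resolved by capillary electrophoresis, gave the readout. Human HepG2 liver cells carried transiently transfected cis-element reporter units and were treated for 24 hours; activity was fitted bidirectionally against DMSO.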

[12] = target: X-box-binding protein 1 (Homo sapiens) (UniProt P17861); test: ATG_Xbp1_CIS: Attagene CIS-FACTORIAL HepG2 Assay for human X-box Binding Protein 1 (XBP1) (AID 2282972); settings: HepG2 XBP1 cis-element reporter, Attagene multiplex; actives raise or lower the signal
Outline: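 Fluorescence-labelled cDNA fragments from reporter transcripts, separated by capillary electrophoresis, give the signal. Source: HepG2 cells transfected with promoter-driven reporter units, harvested 24 h post-dose. DMSO served as reference for bidirectional curve fitting.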

[13] = target: Transcriptional activator Myb (Homo sapiens) (UniProt P10242); test: ATG_Myb_CIS: Attagene CIS-FACTORIAL HepG2 Assay for human Myeloblastosis (Myb) Proto-Oncogene Transcription Factor (AID 2282986); settings: HepG2 Attagene CIS-FACTORIAL Myb reporter transcription; actives raise or lower the signal
Outline: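 Fluorescence signals from capillary electrophoresis of RT-PCR-amplified reporter cDNA give the read-out. Cells: HepG2 transfected with multiple cis-regulated reporter units. Exposure lasts 24 hours; DMSO defines baseline for gain or loss of signal.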

[14] = ATG_NFI_CIS: Attagene CIS-FACTORIAL HepG2 Assay for human Nuclear Factor I (NFI) (AID 2282989); settings: HepG2 cis-regulatory reporter, NFI response element transcription; actives raise or lower the signal
Outline: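 Cells: human liver HepG2, transiently transfected with promoter-regulated reporter transcription units. Exposure 24 h. Detection: fluorescent RT-PCR products separated by capillary electrophoresis, normalised to DMSO negative control.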

[15] = target: Myc proto-oncogene protein (Homo sapiens) (UniProt P01106); test: ATG_Myc_CIS: Attagene CIS-FACTORIAL HepG2 Assay for human Myelocytomatosis (Myc) Proto-Oncogene Transcription Factor (AID 2282990); settings: HepG2, Attagene cis-reporter transcription factor activity; actives raise or lower the signal
Outline: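 Multiplexed cis-reporter transcription in HepG2 cells after 24 h chemical treatment. Reporter mRNA measured by RT-PCR and capillary electrophoresis fluorescence; activity fitted bidirectionally against DMSO control.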

[16] = ATG_NRF2_ARE_CIS: Attagene CIS-FACTORIAL HepG2 Assay for human Nuclear Factor Erythroid 2 Related Factor 2 (NFR2) response to Antioxidant Response Elements (ARE) (AID 2282992); settings: HepG2 Attagene ARE/NRF2 reporter, transcription factor activity; actives raise or lower the signal
Outline: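 Multiplexed reporter mRNA profiling in HepG2 after a 24 h chemical exposure. Curves fitted in both directions relative to DMSO negative control.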

[17] = ATG_Oct_MLP_CIS: Attagene CIS-FACTORIAL HepG2 Assay for human Octamer-Binding Transcription Factor (Oct) (AID 2282993); settings: HepG2 Attagene cis-factorial Oct reporter, mRNA; actives raise or lower the signal
Outline: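 HepG2, transient MRTU transfection, cis promoter elements; 24 h dosing; RT-PCR/CE fluorescence read-out of reporter mRNA; fit both directions vs DMSO.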

[18] = target: Cellular tumor antigen p53 (Homo sapiens) (UniProt P04637); test: ATG_p53_CIS: Attagene CIS-FACTORIAL HepG2 Assay for human p53 Transcription Factor (AID 2282994); settings: HepG2 p53 cis-element reporter, Attagene mRNA; actives raise or lower the signal
Outline: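 Multiplexed reporter mRNA assay in human HepG2 liver cells; cis-regulated units report endogenous factor activity. Values come from bidirectional curve fitting against DMSO negative control after 24 h treatment.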

[19] = target: Nuclear receptor subfamily 1 group I member 2 (Homo sapiens) (UniProt O75469); test: ATG_PXR_TRANS: Attagene TRANS-FACTORIAL HepG2 Assay for human Pregnane X Receptor (PXR) (AID 2283008; active = hit-call score of the fitted dose curve at least 0.9, where 1 is the maximum)
Outline: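 Measures mRNA induction of a GAL4-UAS-driven reporter in human HepG2 cells transiently expressing PXR fused to Gal4, following 24 h treatment. DMSO served as negative control and baseline.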

[20] = ATG_XTT_Cytotoxicity: Cytotoxicity Assessment in the Attagene TRANS-FACTORIAL HepG2 Assay (AID 2283584; active = hit-call score of the fitted dose curve at least 0.9, where 1 is the maximum)
Outline: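 Cells: human HepG2, transiently transfected with MRTU reporter constructs. Exposure 24 h. Readout: XTT, cell number. Baseline/neg ctrl DMSO; loss-of-signal scored.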

Measured: AC50

Paired box protein Pax-6 (Homo sapiens), sequence (P26367 whole entry, looked up): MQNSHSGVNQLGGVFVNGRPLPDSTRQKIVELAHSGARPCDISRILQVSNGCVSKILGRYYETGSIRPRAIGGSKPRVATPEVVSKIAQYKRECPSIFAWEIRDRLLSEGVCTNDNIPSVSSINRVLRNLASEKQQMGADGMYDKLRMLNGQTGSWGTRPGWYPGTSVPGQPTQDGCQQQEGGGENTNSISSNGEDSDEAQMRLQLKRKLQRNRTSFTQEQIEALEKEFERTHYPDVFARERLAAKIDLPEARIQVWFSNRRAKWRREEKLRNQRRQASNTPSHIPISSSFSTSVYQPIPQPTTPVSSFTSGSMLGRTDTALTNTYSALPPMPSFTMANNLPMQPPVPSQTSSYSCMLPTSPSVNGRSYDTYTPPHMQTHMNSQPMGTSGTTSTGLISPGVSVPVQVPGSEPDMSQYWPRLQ
Nuclear receptor subfamily 1 group I member 2 (Homo sapiens), sequence (O75469 whole entry, looked up, the tested form may be a part): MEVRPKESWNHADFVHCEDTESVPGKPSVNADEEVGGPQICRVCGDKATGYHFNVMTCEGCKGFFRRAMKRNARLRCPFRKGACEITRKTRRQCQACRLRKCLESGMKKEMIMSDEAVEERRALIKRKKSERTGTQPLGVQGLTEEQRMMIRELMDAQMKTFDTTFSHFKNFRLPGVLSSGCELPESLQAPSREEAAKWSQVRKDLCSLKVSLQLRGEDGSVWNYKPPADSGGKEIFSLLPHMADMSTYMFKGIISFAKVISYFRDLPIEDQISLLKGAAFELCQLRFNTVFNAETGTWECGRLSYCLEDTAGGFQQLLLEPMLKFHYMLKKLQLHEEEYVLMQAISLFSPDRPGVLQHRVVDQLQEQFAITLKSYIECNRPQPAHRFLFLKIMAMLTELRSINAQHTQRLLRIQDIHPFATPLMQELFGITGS
Cellular tumor antigen p53 (Homo sapiens), sequence (P04637 whole entry, looked up): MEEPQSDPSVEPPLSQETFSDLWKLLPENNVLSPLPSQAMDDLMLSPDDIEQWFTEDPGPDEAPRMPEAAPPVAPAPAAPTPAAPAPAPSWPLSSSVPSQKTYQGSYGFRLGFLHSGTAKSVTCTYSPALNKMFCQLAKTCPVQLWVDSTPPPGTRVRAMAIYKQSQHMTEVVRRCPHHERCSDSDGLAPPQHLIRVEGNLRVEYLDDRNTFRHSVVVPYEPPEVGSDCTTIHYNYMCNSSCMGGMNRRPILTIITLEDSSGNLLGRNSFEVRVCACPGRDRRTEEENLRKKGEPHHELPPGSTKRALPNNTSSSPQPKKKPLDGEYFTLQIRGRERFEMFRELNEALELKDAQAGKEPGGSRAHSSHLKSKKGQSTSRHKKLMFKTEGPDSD
Hypoxia-inducible factor 1-alpha (Homo sapiens), sequence (Q16665 whole entry, looked up): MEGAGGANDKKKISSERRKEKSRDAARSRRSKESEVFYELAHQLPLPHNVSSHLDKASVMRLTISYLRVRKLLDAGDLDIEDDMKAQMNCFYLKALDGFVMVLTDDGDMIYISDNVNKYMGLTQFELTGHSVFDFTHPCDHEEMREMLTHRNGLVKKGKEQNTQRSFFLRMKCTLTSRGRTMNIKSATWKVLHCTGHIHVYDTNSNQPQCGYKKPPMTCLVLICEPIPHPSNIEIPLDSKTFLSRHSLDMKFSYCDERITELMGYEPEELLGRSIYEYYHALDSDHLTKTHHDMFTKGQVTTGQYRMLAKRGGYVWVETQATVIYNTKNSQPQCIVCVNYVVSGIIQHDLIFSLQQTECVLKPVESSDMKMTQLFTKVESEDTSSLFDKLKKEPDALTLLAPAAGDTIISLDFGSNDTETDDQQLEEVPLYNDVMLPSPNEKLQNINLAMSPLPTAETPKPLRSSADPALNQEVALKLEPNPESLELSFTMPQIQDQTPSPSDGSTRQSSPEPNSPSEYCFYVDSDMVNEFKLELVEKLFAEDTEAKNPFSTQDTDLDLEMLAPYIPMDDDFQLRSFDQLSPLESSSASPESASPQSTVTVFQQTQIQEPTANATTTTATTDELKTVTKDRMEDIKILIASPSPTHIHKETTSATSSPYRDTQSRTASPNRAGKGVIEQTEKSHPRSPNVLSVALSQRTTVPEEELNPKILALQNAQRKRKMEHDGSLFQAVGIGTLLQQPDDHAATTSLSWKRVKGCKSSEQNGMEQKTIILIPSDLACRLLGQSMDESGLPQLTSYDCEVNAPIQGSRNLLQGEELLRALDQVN
Myc proto-oncogene protein (Homo sapiens), sequence (P01106 whole entry, looked up): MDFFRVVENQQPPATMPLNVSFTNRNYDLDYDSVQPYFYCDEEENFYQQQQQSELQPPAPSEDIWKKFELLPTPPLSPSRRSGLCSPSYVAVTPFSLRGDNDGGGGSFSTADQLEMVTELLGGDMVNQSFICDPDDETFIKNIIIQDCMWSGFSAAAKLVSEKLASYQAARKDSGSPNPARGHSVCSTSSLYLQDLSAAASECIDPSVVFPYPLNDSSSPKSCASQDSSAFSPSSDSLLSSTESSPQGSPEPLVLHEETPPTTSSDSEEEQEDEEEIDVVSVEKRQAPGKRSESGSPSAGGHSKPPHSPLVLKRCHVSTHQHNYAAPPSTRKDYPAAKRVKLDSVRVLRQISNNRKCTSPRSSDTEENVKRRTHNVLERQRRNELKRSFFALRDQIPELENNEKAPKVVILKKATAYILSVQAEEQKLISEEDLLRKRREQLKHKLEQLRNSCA
X-box-binding protein 1 (Homo sapiens), sequence (P17861 whole entry, looked up, the tested form may be a part): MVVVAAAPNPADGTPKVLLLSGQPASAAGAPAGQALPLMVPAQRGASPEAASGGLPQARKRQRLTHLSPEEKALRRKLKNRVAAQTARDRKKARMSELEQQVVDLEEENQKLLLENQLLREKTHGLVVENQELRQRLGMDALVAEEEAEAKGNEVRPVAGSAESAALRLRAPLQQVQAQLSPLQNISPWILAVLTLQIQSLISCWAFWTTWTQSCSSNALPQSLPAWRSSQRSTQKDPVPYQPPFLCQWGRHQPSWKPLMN
Heat shock factor protein 1 (Homo sapiens), sequence (Q00613 whole entry, looked up, the tested form may be a part): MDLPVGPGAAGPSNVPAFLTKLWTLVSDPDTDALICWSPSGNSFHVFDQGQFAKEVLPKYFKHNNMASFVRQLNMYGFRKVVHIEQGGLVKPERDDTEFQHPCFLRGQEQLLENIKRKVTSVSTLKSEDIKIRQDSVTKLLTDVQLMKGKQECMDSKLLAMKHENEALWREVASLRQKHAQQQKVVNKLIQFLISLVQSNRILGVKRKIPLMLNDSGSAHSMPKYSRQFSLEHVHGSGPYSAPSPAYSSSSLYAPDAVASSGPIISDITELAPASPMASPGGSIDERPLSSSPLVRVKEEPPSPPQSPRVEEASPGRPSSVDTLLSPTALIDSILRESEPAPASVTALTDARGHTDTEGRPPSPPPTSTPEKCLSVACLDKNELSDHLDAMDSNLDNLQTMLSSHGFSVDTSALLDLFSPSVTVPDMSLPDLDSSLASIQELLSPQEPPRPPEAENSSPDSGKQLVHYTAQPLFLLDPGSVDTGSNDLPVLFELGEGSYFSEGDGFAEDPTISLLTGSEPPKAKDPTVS
Transcriptional activator Myb (Homo sapiens), sequence (P10242 whole entry, looked up): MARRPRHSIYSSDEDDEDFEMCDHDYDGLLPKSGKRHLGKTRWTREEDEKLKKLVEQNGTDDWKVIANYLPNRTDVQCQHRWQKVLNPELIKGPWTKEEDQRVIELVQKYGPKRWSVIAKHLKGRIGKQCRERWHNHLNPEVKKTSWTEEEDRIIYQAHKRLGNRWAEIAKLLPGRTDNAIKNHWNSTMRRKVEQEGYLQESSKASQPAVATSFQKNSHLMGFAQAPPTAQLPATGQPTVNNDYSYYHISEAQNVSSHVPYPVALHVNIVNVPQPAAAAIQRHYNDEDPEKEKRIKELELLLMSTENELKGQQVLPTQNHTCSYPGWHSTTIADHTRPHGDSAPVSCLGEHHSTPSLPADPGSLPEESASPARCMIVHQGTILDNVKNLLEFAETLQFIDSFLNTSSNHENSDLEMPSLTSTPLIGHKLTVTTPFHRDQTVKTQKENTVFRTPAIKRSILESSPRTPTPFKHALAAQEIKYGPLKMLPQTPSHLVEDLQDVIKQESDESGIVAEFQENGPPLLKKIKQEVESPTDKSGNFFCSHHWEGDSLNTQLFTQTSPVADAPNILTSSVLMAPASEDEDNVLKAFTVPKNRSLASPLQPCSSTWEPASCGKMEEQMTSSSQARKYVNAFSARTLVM
Signal transducer and activator of transcription 3 (Homo sapiens), sequence (P40763 whole entry, looked up): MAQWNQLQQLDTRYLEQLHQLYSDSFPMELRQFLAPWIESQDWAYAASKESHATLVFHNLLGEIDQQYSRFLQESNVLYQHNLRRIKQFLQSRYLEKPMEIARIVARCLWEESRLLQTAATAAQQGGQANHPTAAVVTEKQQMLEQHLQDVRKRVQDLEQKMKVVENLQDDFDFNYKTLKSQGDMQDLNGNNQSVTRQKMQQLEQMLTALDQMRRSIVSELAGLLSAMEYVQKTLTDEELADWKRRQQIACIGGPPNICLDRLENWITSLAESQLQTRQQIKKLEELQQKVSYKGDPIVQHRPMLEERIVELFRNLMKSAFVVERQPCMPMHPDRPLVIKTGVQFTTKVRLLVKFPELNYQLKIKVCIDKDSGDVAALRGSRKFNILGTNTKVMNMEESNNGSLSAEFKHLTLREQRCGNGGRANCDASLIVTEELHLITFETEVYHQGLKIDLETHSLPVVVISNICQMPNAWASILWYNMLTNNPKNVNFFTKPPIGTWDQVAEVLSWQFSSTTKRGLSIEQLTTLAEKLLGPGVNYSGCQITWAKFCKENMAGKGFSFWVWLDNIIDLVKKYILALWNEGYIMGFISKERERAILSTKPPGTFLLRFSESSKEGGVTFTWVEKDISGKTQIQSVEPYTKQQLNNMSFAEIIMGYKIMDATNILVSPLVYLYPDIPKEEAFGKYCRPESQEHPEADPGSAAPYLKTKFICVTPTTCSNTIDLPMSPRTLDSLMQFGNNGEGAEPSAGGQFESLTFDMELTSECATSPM

CN(C)Cc1cc(C(C)(C)C)c(O)c(C(C)(C)C)c1
active: [16] 37.8 µM
inactive: [1] | [2] | [3] | [4] | [5] | [6] | [7] | [8] | [9] | [10] | [11] | [12] | [13] | [14] | [15] | [17] | [18] | [19] | [20]

CCCOCCC
inactive: [1] | [2] | [3] | [4] | [5] | [6] | [8] | [9] | [10] | [11] | [12] | [13] | [14] | [15] | [16] | [17] | [18] | [19] | [20]

Oc1ccc(Cl)cc1C1CCCC1
inactive: [3] | [5] | [6] | [8] | [9] | [13] | [20]
active: [1] 33.4 µM | [2] 43.2 µM | [4] 52 µM | [7] 62.4 µM | [10] 61.4 µM | [11] 54.9 µM | [12] 43.1 µM | [14] 33.4 µM | [15] 16.6 µM | [16] 12.9 µM | [17] 47.9 µM | [18] 56.7 µM | [19] 9.24 µM

CC1=C(CC(=O)O)c2cc(F)ccc2/C1=C\c1ccc(S(C)=O)cc1 (stereo not drawn)
inactive: [1] | [2] | [3] | [4] | [7] | [8] | [9] | [10] | [11] | [12] | [13] | [14] | [15] | [17] | [18]
active: [6] 180 µM | [16] 23 µM | [19] 26.5 µM

Cc1cc(C)c(S(=O)(=O)O)cc1N=Nc1cc(S(=O)(=O)O)c2ccccc2c1O
inactive: [1] | [2] | [3] | [4] | [5] | [6] | [7] | [8] | [9] | [10] | [11] | [12] | [13] | [14] | [15] | [17] | [18] | [19] | [20]
active: [16] 72.2 µM

CCCC(=O)OC/C=C(\C)CCC=C(C)C
inactive: [1] | [2] | [3] | [4] | [5] | [6] | [7] | [8] | [9] | [10] | [11] | [12] | [13] | [14] | [15] | [17] | [19] | [20]

CNC[C@H](O)[C@@H](O)[C@H](O)[C@H](O)CO
inactive: [1] | [2] | [3] | [4] | [6] | [7] | [8] | [9] | [10] | [11] | [12] | [13] | [14] | [15] | [16] | [17] | [18] | [20]
